Test results taken from PubChem BioAssay (Tox21).
Activity calls are given as the source filed them. Calls follow the shape of the dose curve; as a rule, active = well fitted curve in the direction sought with a large enough effect in the repeat runs; inconclusive = weak or mixed curves; inactive = flat fitted curve, though single readings scatter.

experiment: qHTS assay to test for compound auto fluorescence at 460 nm (blue) in HepG2 cell free culture (AID 720685); conditions: Cell-free culture medium, blue autofluorescence 405/460 nm; series mostly up to 46 µM; fluorescence, % of fluorescent control: at the top concentration
From the text: U.S. Tox21 Program National Center for Advancing Translational Sciences [NCATS] NIH Chemical Genomics Center [NCGC] U.S. Environmental Protection Agency [EPA] National Institutes of Environmental Health Sciences [NIEHS] National Toxicology Program [NTP] U.S. Food and Drug Administration [FDA] Tox21 Assay Overview: Compound auto fluorescence often interferes with screening of the compound library against various biological targets and signaling pathways. Some of these compounds may have fluorophoric properties. Such properties may interfere with the assay outputs resulting in false positives and/or negatives. To decrease such complications and ensure the compound activities are relevant in terms of biological response, the Tox21 10K compound library was screened for auto fluorescence. From the fluorophores used as reporter signals in our screening assays, the auto fluorescence equivalencies of compounds against three fluorophores have been evaluated: Triamterene, Fluorescein and Rose Bengal sodium for blue, green and red fluorescence, respectively. The fluorescence intensities were measured using Excitation/Emission wavelengths at 405/460nm, 485/535nm and 540/590nm for blue, green and red labels, respectively. This assay includes the blue fluorescence data.
Tox21 Assay Protocol Summary: 5 uL of culture medium (MEM containing 10% FBS) per well was dispensed into black wall/clear bottom 1536-well plates using a Multidrop Combi Dispenser (ThermoFisher Scientific, Waltham, MA). After 23 nL compound or DMSO vehicle was transferred into assay plate by a pintool work station (Kalypsys, San Diego, CA), fluorescence intensities in the assay plates were measured by an Envision (PerkinElmer, Shelton, CT) plate reader using three labels for measuring blue, green and red fluorescence at […] 460, 535 and 590nm respectively.
% is scaled to controls: 0 for no effect and ±100 for the full control effect.

Which “fluorescence, % of fluorescent control” value does the source give for `Nc1ccc(S(=O)(=O)Nc2ccnn2-c2ccccc2)cc1` here?
Its value is 0.0153% [at 18.6 µM] (inactive).

With `CC(C)NCC(O)c1ccc(NS(C)(=O)=O)cc1` (stereo not given) as the compound, how does the outcome read?
Its outcome is “inactive”.

For `CCN(Cc1ccncc1)C(=O)C(CO)c1ccccc1` (stereo not given), which “fluorescence, % of fluorescent control” value is on record?
The value was -0.0343% (inactive).

With `CCn1ccnc1CC1COc2ccccc2O1` (stereo not given) as the compound, how does the “fluorescence, % of fluorescent control” value read?
The value was -0.115% (inactive).

For `C[C@](N)(Cc1ccc(O)cc1)C(=O)O`, which “fluorescence, % of fluorescent control” value is on record?
The value was 0.124% (inactive).

With `C=C(C)C(=O)OCCCCCCCC(C)C` as the compound, how does the “fluorescence, % of fluorescent control” value read?
The value was -0.128% [at 91.3 µM] (inactive).

With `OCCCC1CCCCC1` as the compound, how does the “fluorescence, % of fluorescent control” value read?
Its value is -0.147% [at 91.3 µM] (inactive).

With `CCCN(CCC)CCc1cccc2c1CC(=O)N2` as the compound, how does the “fluorescence, % of fluorescent control” value read?
Its value is 0.0389% (inactive).

For `N=c1nc(N2CCCCC2)cc(N)n1O`, which “fluorescence, % of fluorescent control” value is on record?
The value was -0.0361% (inactive).

With `CCN(CC)CCOCCOC(=O)C1(c2ccccc2)CCCC1` as the compound, how does the “fluorescence, % of fluorescent control” value read?
Its value is 0.022% (inactive).

With `CS(=O)(=O)O` as the compound, how does the “fluorescence, % of fluorescent control” value read?
Its value is -0.0244% [at 91.3 µM] (inactive).

Which “fluorescence, % of fluorescent control” value does the source give for `C[N+](C)(C)CCCCCC[N+](C)(C)C` here?
Its value is -0.0566% (inactive).

Which “fluorescence, % of fluorescent control” value does the source give for `CCC(=O)OC(C)c1ccccc1` (stereo not given) here?
The value was -0.0492% [at 91.3 µM] (inactive).

Which “fluorescence, % of fluorescent control” value does the source give for `CCCCNC(=O)NCCCC` here?
The value was 0.135% [at 91.3 µM] (inactive).

Which “fluorescence, % of fluorescent control” value does the source give for `Cc1c(NC(C)C)c(=O)n(-c2ccccc2)n1C` here?
Its value is 0.0808% (inactive).

For `CCCCCOC(=O)CCCCC`, which “fluorescence, % of fluorescent control” value is on record?
The value was 0.0101% [at 91.3 µM] (inactive).

For `O=S(O)CO`, which outcome is on record?
The outcome was “inactive”.

With `O=c1cc(CO)occ1O` as the compound, how does the outcome read?
The outcome was “inactive”.

For `CC(C)OC(=O)c1ccccc1`, which “fluorescence, % of fluorescent control” value is on record?
The value was 0.0336% [at 95.7 µM] (inactive).

For `CCO/C([O-])=N/c1c[n+](N2CCOCC2)no1`, which “fluorescence, % of fluorescent control” value is on record?
The value was -0.004% [at 18.6 µM] (inactive).

With `CCCCCSCCCCC` as the compound, how does the “fluorescence, % of fluorescent control” value read?
Its value is -0.0104% [at 91.3 µM] (inactive).

For `CCc1nccnc1CC`, which “fluorescence, % of fluorescent control” value is on record?
Its value is 0.0104% [at 18.6 µM] (inactive).

For `Brc1c(NC2=NCCN2)ccc2nccnc12`, which “fluorescence, % of fluorescent control” value is on record?
Its value is -0.0352% (inactive).

Which “fluorescence, % of fluorescent control” value does the source give for `c1cnc(N2CCN(Cc3ccc4c(c3)OCO4)CC2)nc1` here?
The value was -0.119% (inactive).

Which “fluorescence, % of fluorescent control” value does the source give for `c1ccc([C@H]2CN3CCSC3=N2)cc1` here?
The value was 0.0982% (inactive).

Which outcome does the source give for `FC(F)OC(Cl)C(F)(F)F` (stereo not given) here?
Its outcome is “inactive”.

For `COC(=O)C1=C(C)NC(C)=C(C(=O)OC)C1c1ccccc1[N+](=O)[O-]`, which outcome is on record?
The outcome was “inactive”.

With `C[N+](C)(C)CC(O)CC(=O)[O-]` (stereo not given) as the compound, how does the “fluorescence, % of fluorescent control” value read?
Its value is 0.0151% (inactive).

With `N=C(N)c1ccccc1` as the compound, how does the “fluorescence, % of fluorescent control” value read?
The value was -0.0477% [at 91.3 µM] (inactive).

Which outcome does the source give for `O=C[C@H](O)[C@@H](O)[C@H](O)[C@H](O)CO` here?
The outcome was “inactive”.

For `Nc1c2c(nc3ccccc13)CCCC2O` (stereo not given), which “fluorescence, % of fluorescent control” value is on record?
Its value is 0.389% (inactive).

Which “fluorescence, % of fluorescent control” value does the source give for `COC(=O)c1ccc(C)cc1C1=NC(C)(C(C)C)C(=O)N1` (stereo not given) here?
The value was 0.0203% [at 91.3 µM] (inactive).

Which “fluorescence, % of fluorescent control” value does the source give for `CC(=O)OCC(CCn1cnc2cnc(N)nc21)COC(C)=O` here?
Its value is -0.0283% (inactive).

For `CC(C[N+](C)(C)C)OC(N)=O` (stereo not given), which “fluorescence, % of fluorescent control” value is on record?
Its value is -0.0216% (inactive).

Which “fluorescence, % of fluorescent control” value does the source give for `CCCCCCOC(=O)CCCCC(=O)OCCCCCC` here?
Its value is 0.0299% [at 91.3 µM] (inactive).

For `CCCc1cc(C(N)=S)ccn1`, which “fluorescence, % of fluorescent control” value is on record?
Its value is 0.0715% (inactive).

Which “fluorescence, % of fluorescent control” value does the source give for `C[C@H](NC(CCc1ccccc1)C(=O)O)C(=O)N1CCC[C@H]1C(=O)O` (stereo not given in full) here?
The value was 0.0776% (inactive).

For `Nc1c[n+](N2CCOCC2)no1`, which “fluorescence, % of fluorescent control” value is on record?
Its value is 0.135% (inactive).

Which “fluorescence, % of fluorescent control” value does the source give for `O=C(O)CCCc1ccccc1` here?
Its value is -0.027% (inactive).

For `OCCOc1ccc(OCCO)cc1`, which “fluorescence, % of fluorescent control” value is on record?
The value was 0.122% [at 95.7 µM] (inactive).
